Here are results for 13 compounds from PubChem BioAssay (NCI).

The panel holds about 83,000 compounds, 20% with a hit somewhere; the sample as a whole holds those more often.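 How to read the values: 0–100, growth inhibition (40 = 60% inhibited); 0, no net growth; -100 to 0, cell death (-40 = 40% of starting cells died; -100 = all dead).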 A number with no mark means an inactive call. Activity calls are given as the source filed them. The calls were made as follows: active = growth percent below 10; inactive = the rest.

This assay relates to MDA-MB-468 breast. Nature of the assay: NCI-60 one-dose screen, 48 h (100 = growth as untreated, 0 = no growth, -100 = all killed). Conditions: 10 µM unless noted.

Consider `COc1ccc(/C=C\c2cc(OC)c(OC)c(OC)c2)c(NS(=O)(=O)c2ccc(C(C)(C)C)cc2)c1O`, for which the growth is 38.9%. As for `N#CC(=C1C=CC(=NO)C=C1)c1ccccc1`, the figure is 13.8%. `COc1cc2c(cc1OCCCOC1=C=C=C(c3ccc4c(c3)c3cc(-c5ccc(OCCCOc6cc7c(cc6OC)C(=O)N6CCC[C@H]6C=N7)cc5)ccc3n4S(=O)(=O)c3ccc(C)cc3)C=C1)N=C[C@@H]1CCCN1C2=O`: the growth was -17% (active). On to `Cc1cc(CO)c(O)c(CO)c1`, for which the growth is 106%. Consider `Cc1ccc(CN2CCC(C(=O)Nc3ccc(-c4cc5ccccc5[nH]4)cc3)CC2)o1`, for which the growth is 5.26% (active).

Take `O=c1cc(CSc2nnc(-c3ccccc3)n2-c2ccc(F)cc2)c2ccc3ccccc3c2o1`: the growth was 93.2%. On to `O=C1C(Nc2ccccn2)=C(I)C(=O)c2ncccc21`, for which the growth is -70.1% (active). For the compound `Nc1ncnc2c1c(-c1ccc(Oc3ccccc3)cc1)nn2C[C@@H]1SSC[C@@H]1O`, the growth is -27.7% (active). Take `CC(C)NC(=O)c1cc(-c2ccc(NC(=O)Nc3ccc(F)cc3)cc2)nc2cccnc12`: the growth is 88.9%. On to `CC(C)CSc1nc(Nc2ccccc2)c(C#N)c(-c2ccc(F)cc2)n1`, for which the growth is 16.4%. As to `C(=C(\C1=NCCN1)n1ccc2ccccc21)/c1ccccc1`, the growth is 96.5%.

`Cc1ccc(Cc2cnc(NC(=O)CN3C(=O)/C(=C\c4ccccc4)SC3=S)s2)cc1`: the growth was 105%.

Turning to `COc1cc(C2=NN(C(C)=O)C(c3ccc(N4CCOCC4)cc3)C2)cc(OC)c1OC` (stereo not drawn), the growth was 96.7%.
